# Hits are enriched below; roughly 3% of the tested compounds scored in any of these assays.
# GDH-TPI counter-1: inhibits GDH-TPI coupling enzymes, artifact for Mtb FBA screen | 1.2% of 360,000 active | GDH-TPI coupled enzyme counterscreen, NADH absorbance | inhibition, % at 4.8 µM; in the data active means inhibition above about 30%;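 further: 0% = DMSO wells and 100% = wells lacking the enzyme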
# FBA Mtb inh: inhibitors of M. tuberculosis fructose-bisphosphate aldolase. P9WQA3. purified M. tuberculosis FBA, fluorescence read-out. inhibition, % at 1 µM. 2.3% of 360,000 active;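 further: 0% = vehicle and 100% = reference inhibitor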
# Target sequence (P9WQA3 whole entry, looked up): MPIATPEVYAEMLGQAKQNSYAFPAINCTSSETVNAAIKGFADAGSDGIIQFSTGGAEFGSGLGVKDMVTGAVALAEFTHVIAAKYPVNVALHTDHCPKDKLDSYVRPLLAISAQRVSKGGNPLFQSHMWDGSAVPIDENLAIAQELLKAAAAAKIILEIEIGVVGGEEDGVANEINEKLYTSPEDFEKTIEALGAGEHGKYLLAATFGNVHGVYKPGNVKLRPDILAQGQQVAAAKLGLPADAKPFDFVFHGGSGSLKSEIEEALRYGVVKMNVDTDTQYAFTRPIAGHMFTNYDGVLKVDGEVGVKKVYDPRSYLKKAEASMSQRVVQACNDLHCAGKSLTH
# Mtb BioA inh: inhibitors of Mycobacterium tuberculosis BioA enzyme; purified M. tuberculosis BioA enzyme, plate reader; inhibition, % at 9.99 µM; 0.096% of 360,000 active; in the data active means inhibition above about 40%
# Vc quorum ag: quorum light induction in luxS cqsA deficient V. cholerae; V. cholerae BH1578 lux reporter, luminescence, 6 h; activation, % at 18.7 µM; 0.16% of 350,000 active; AID 588436; in the data active means activation mostly above about 9.7%, no sharp cut-off
# Mtb FBA confirm: Mtb FBA inhibition, confirmed. shares compounds with FBA Mtb inh. purified M. tuberculosis FBA, fluorescence read-out. inhibition, % at 1 µM. 78% of 5,600 active. AID 651616;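 further: 0% = vehicle wells and 100% = reference inhibitor wells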
# GDH-TPI counter-2: inhibits GDH-TPI coupling enzymes, flagging Mtb FBA hits; shares compounds with FBA Mtb inh; 81% of 5,600 active; GDH-TPI coupled enzyme counterscreen, fluorescence; inhibition, % at 1 µM; AID 652141; in the data active means inhibition above about 10%
# An asterisk follows results filed as active; i = inactive; x = no result given; + = active, no number. Unless noted, no stated cut-off is given here; in the data, active means inhibition above about 27%; inactive means the rest.
SMILES,GDH-TPI counter-1,FBA Mtb inh,Mtb BioA inh,Vc quorum ag,Mtb FBA confirm,GDH-TPI counter-2
COc1ccc2oc(C(=O)Nc3nc(-c4ccccn4)cs3)c(C)c2c1,-2,10,x,-2,x,x
O=C(O)c1cc(O)ccc1O,4,87*,0,0,4,-5
COCC(=O)Nc1ccc2c(c1)C(=O)N(C)C[C@H](OC)[C@@H](C)CN(Cc1ccccc1OC)[C@@H](C)CO2,x,x,0,x,x,x
S=C(NCCc1ccccc1)N/N=C/c1cccs1,21,1,3,i,x,x
CCCCc1cc(=O)oc2cc(C)cc(OC(C)C(=O)NCC3CCC(C(=O)O)CC3)c12 (stereo unspecified),7,79*,-1,-1,1,-5
O=C(COc1ccc2ccc(=O)oc2c1)NCCN1CCOCC1,25,27*,2,i,123*,95*
CN1CCN(C(=O)C[C@H]2C=C[C@H](NC(=O)Cc3ccccn3)[C@@H](CO)O2)CC1,x,x,3,x,x,x
COc1ccc(-c2oc3ccc(-c4cc(OC)c(OC)c(OC)c4)cc3c2C(=O)c2ccc(OC)nc2)cc1,14,0,0,-4,x,x
Cc1ccc(NC(=O)Cn2cnc3ccccc32)cc1C,5,5,x,0,x,x
C=CCOC(=O)COc1cc(C)cc2oc(=O)c3c(c12)CCC3,17,57*,-6,i,+,170*
COC(=O)c1sc2cc(C(F)(F)F)cnc2c1-c1ccccn1,10,2,x,0,x,x
CN(C)c1nc(OCCNC(=O)COc2ccccc2Cl)nc(N(C)C)n1,15,55*,0,i,+,189*
Cc1nc2ccc(N)cc2c(=O)n1Cc1ccc(Cl)cc1,10,41*,26,0,40*,33*
CCNC(=S)Nc1ccc2c(c1)c(=O)n(C)n2Cc1cccc(C(F)(F)F)c1,3,80*,1,i,190*,150*
COc1ccc(C2Nc3ccccc3C(=O)N2c2ccccc2)cc1CN1CCOCC1 (stereo unspecified),9,45*,6,0,0,-5
C/C=C/c1ccc2c(c1)O[C@H](CN(C)C(=O)c1ccccc1F)[C@@H](C)CN([C@H](C)CO)S2(=O)=O,x,x,3,x,x,x
CCOC(=O)CNC(=O)c1ccccc1,5,-2,1,i,x,x
O=c1c2ccccc2nc2c3ccccc3c(NCc3ccccn3)nn12,2,79*,-1,0,+,180*
Cc1cc(=O)oc2cc(OCC(=O)NCCCn3ccnc3)ccc12,11,17,1,-3,x,x
O=C(COc1ncnc2scc(-c3ccc(Cl)cc3)c12)NCc1ccco1,1,83*,3,-2,5,-2
Cc1cc(C)c(N)c(C(=O)O)c1,-9,48*,-1,-10,+,+
COc1ccc(N2C(=O)c3ccccc3NC23CCCCC3)cc1,-2,37*,2,-7,111*,109*
Cc1cc(Nc2c(C)n(C)n(-c3ccccc3)c2=O)n2c(nc3ccccc32)c1C#N,-3,0,-5,i,x,x
CCNC(=O)C[C@H]1CC[C@@H]2[C@H](COc3ccc(NC(=O)c4ccc5c(c4)OCO5)cc3C(=O)N2C)O1,x,x,5,x,x,x
Cc1cccc2c1-c1sc(C(=O)Nc3cccnc3)cc1CO2,-1,101*,7,i,1,-4
SMILES,GDH-TPI counter-1,FBA Mtb inh,Mtb BioA inh,Vc quorum ag,Mtb FBA confirm,GDH-TPI counter-2
CC(=O)c1cccc(NC(=O)c2cc(-c3cccs3)on2)c1,14,3,-4,-9,x,x
Cc1cc(=O)c2cc(C(=O)c3ccccc3)ccc2[nH]1,8,1,-1,-1,x,x
CCCN(C)C[C@@H]1OCCCC[C@@H](C)Oc2ccc(NC(=O)CCC(F)(F)F)cc2C(=O)N([C@H](C)CO)C[C@@H]1C,x,x,-2,x,x,x
CCCN(C)C[C@H]1Oc2ncc(-c3ccccc3)cc2C(=O)N([C@@H](C)CO)C[C@H]1C,x,x,-1,x,x,x
CC(=O)N(CCc1ccccc1C)Cc1cc2cc3c(cc2[nH]c1=O)OCO3,11,39*,-1,6,187*,170*
Cc1cccc2cc(C#N)c(NCCNS(=O)(=O)c3ccc4c(c3)OCCO4)nc12,16,47*,-3,-3,125*,93*
CCC(=O)Nc1ccc2c(c1)C(=O)N(C)[C@H]1CC[C@H](CC(=O)Nc3c(F)cccc3F)O[C@@H]1CO2,x,x,3,x,x,x
O=C(NNS(=O)(=O)c1ccc(F)cc1)c1ccccc1F,-17,-3,3,0,x,x
Cc1c(C)c2c(OCC(=O)NCC(C)C)cc3c(c2oc1=O)CCC(C)(C)O3,-7,57*,-3,1,+,190*
Cc1cc(C)n(-c2nc(NCC(C)O)c3c4c(sc3n2)COC(C)(C)C4)n1 (stereo unspecified),5,56*,4,-3,75*,64*
O=C(Cc1ccccn1)N[C@H]1CC[C@@H](CCNC(=O)c2cc(Cl)cc(Cl)c2)O[C@H]1CO,x,x,-7,x,x,x
CCCCNC(=S)Nc1ccc(-c2nc3ccc(C)cc3s2)cc1,21,56*,x,0,-2,-5
O=C(N/N=C/C=C\c1ccccc1)c1cnccn1,25,-2,x,i,x,x
CCCCc1cc(=O)oc2cc(OCc3nn[nH]n3)ccc12,19,35*,x,i,6,-1
COC(=O)c1sccc1NC(=O)CN(C)NS(=O)(=O)c1ccc(F)cc1,6,27*,-2,-1,95*,72*
Cc1ccc2nc(-c3sc4nc(C)cc(C)c4c3N)[nH]c2c1,9,30*,1,0,112*,82*
CCCn1c(-c2cc(OC)c(OC)c(OC)c2)nc2c1c(=O)[nH]c(=O)n2Cc1ccccc1,-4,41*,x,i,12,9
CN1C(=O)c2cc(NC(=O)Cc3ccccc3)ccc2OC[C@@H]2O[C@H](CC(=O)NCc3ccc(Cl)cc3)CC[C@H]21,x,x,0,x,x,x
CCCN(C)C[C@H]1OCCCC[C@H](C)Oc2ccc(NC(=O)Cc3ccccc3)cc2C(=O)N([C@H](C)CO)C[C@H]1C,x,x,-1,x,x,x
CC(c1cccs1)N(Cc1ccco1)C(=S)Nc1ccc(F)c(Cl)c1 (stereo unspecified),-5,38*,-2,1,+,144*
Cc1c(O)ccc2c(CN3CCOCC3)cc(=O)oc12,3,71*,-1,-5,46*,38*
O=C(Nc1ccccc1)c1cccc(=O)o1,33*,52*,x,0,197*,174*
Cc1c(OCC(=O)NCCCN2CCOCC2)ccc2c1oc(=O)c1ccccc12,7,47*,5,0,98*,68*
COc1ccc2cc(C(=O)C3CCCN(C(=O)C4=NN(C)C(=O)CC4)C3)ccc2c1 (stereo unspecified),11,63*,2,-1,85*,52*
O=C(c1ccc2c(=O)n(-c3ccccc3)c(=O)[nH]c2c1)N1CCN(c2ccc(F)cc2)CC1,3,0,-3,-1,x,x
CC(C(=O)N=Nc1c(O)[nH]c2ccccc12)n1cnc2ccccc2c1=O (stereo unspecified),10,-1,x,0,x,x

# Source: PubChem BioAssay
